# Several values for one entry are separate records, joined by “and”; a condition that tells them apart may be missing. Equal values may be shown once. Where a name gives a salt, the structure may show the parent alone. The campaign covered roughly 5,800 compounds. About 620 (11%) showed activity. The entries come from a sample that favours actives as a whole. Values without a mark were called inactive.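 The calls were made as follows: active = score above a cut-off or among the top three wells of a plate; in these data no inactive exceeds 0.85.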
# Tested on: primary human hepatic stellate cells (donor 1)
# Experiment: scaled lipid accumulation score (0 = DMSO-like, 1 = nortriptyline-like); higher = stronger HSC inactivation (lipid re-accumulation), active = hit call of the paper
# Settings: 48 h
# Procedure: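 Primary lipid accumulation screen in primary human hepatic stellate cell myofibroblasts (donor 1, passage 8) in 384-well plates. 100 nL of library compound was pin-transferred into 30 µL medium in duplicate, and cells were treated for 48 h. The 'Scaled' score combines distance from plate baseline, toxicity and reproducibility penalties, and is normalised to nortriptyline (positive) and DMSO (negative) controls on each plate. A hit is defined as scaled >0.85 or among the top 3 wells per plate.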
# [1] = library stock concentration: 3.33 mM
# [2] = library stock concentration: 10 mM
# [3] = library stock concentration: 80 uM
# [4] = library stock concentration: 400 uM
# [5] = library stock concentration: 2 mM
# [6] = library stock concentration: 1 mM
smiles,measurement,setting,value
"CNCCNS(=O)(=O)c1cccc2cnccc12 [H-8, Dihydrochloride]",scaled lipid accumulation score,[1],≤ 0
CNCCNS(=O)(=O)c1cccc2cnccc12 [H-8 dihydrochloride],scaled lipid accumulation score,[2],0.048
"NC(N)=NCCNS(=O)(=O)c1cccc2cnccc12 [HA 1004, Dihydrochloride]",scaled lipid accumulation score,[1],≤ 0
O=S(=O)(NCCNC/C=C/c1ccc(Br)cc1)c1cccc2cnccc12 [listing 1 of 2 here],scaled lipid accumulation score,[2],0.989 (active)
Cl.Cl.O=S(=O)(NCCNC/C=C/c1ccc(Br)cc1)c1cccc2cnccc12 [H 89 dihydrochloride],scaled lipid accumulation score,[2],1.26 (active)
O=S(=O)(NCCNC/C=C/c1ccc(Br)cc1)c1cccc2cnccc12 [listing 2 of 2 here],scaled lipid accumulation score,[3],≤ 0
same,scaled lipid accumulation score,[4],≤ 0
same,scaled lipid accumulation score,[5],0.134
NC(N)=NCCNS(=O)(=O)c1cccc2cnccc12,scaled lipid accumulation score,library stock concentration: 17 mM,0.047
"O=S(=O)(NCCNC/C=C/c1ccc(Br)cc1)c1cccc2cnccc12 [H-89, Dihydrochloride]",scaled lipid accumulation score,[1],≤ 0
O=S(=O)(NCCNCC=Cc1ccc(Br)cc1)c1cccc2cnccc12,scaled lipid accumulation score,[1],0.01
same,scaled lipid accumulation score,[2],0.542
"CCCCCC(=O)CC[C@H]1[C@H](O)CC(=O)[C@@H]1C/C=C\CCCC(=O)O [13,14-dihydro-15-keto Prostaglandin E2]",scaled lipid accumulation score,[6],≤ 0
O=C1NC(=O)c2cc(Nc3ccc(F)cc3)c(Nc3ccc(F)cc3)cc21,scaled lipid accumulation score,[2],≤ 0
CC1=C(C(=O)OCCN(Cc2ccccc2)c2ccccc2)C(c2cccc([N+](=O)[O-])c2)C(P2(=O)OCC(C)(C)CO2)=C(C)N1 (configuration not stated) [Efonidipine hydrochloride monoethanolate],scaled lipid accumulation score,[2],≤ 0
COc1ccccc1CNC1CCCNC1c1ccccc1 (configuration not stated),scaled lipid accumulation score,[2],0.474
CCCCC[C@H](O)/C=C/C=C\C=C\C=C\[C@@H](O)[C@@H](O)CCCC(=O)O [Lipoxin A4],scaled lipid accumulation score,library stock concentration: 100 uM,≤ -0.021
CC(C)N(CCCNC(=O)Nc1ccc(C(C)(C)C)cc1)C[C@H]1O[C@@H](n2cc(Br)c3c(N)ncnc32)[C@H](O)[C@@H]1O [listing 1 of 2 here],scaled lipid accumulation score,[2],1.12 (active)
CC(C)N(CCCNC(=O)Nc1ccc(C(C)(C)C)cc1)C[C@H]1O[C@@H](n2cc(Br)c3c(N)ncnc32)[C@H](O)[C@@H]1O [listing 2 of 2 here],scaled lipid accumulation score,[1],0.805
CC(C)N(CCCNC(=O)Nc1ccc(C(C)(C)C)cc1)C[C@H]1O[C@@H](n2ccc3c(N)ncnc32)[C@H](O)[C@@H]1O,scaled lipid accumulation score,[1],0.204
same,scaled lipid accumulation score,[2],0.636
"CCCCCCCC/C=C/CCCCCCCC(=O)Nc1c(C(C)C)cccc1C(C)C [Oleic Acid-2,6-diisopropylanilide]",scaled lipid accumulation score,[6],≤ 0
CCCCCCCCCCCCCCCCC(=O)NCCO [Heptadecanoyl Ethanolamide],scaled lipid accumulation score,[6],≤ 0
C[C@@H](Oc1cc(-n2cnc3ccc(CN4CCN(C)CC4)cc32)sc1C(N)=O)c1ccccc1C(F)(F)F [listing 1 of 3 here],scaled lipid accumulation score,[5],0.915 (active)
same,scaled lipid accumulation score,[2],1.2 (active)
COc1cc2ncn(-c3cc(OCc4ccccc4C(F)(F)F)c(C(N)=O)s3)c2cc1OC [listing 1 of 2 here],scaled lipid accumulation score,[3],≤ 0
same,scaled lipid accumulation score,[4],≤ 0
same,scaled lipid accumulation score,[5],≤ 0
same,scaled lipid accumulation score,[2],0.764
COc1cc2ncn(-c3cc(OCc4ccccc4C(F)(F)F)c(C(N)=O)s3)c2cc1OC [listing 2 of 2 here],scaled lipid accumulation score,[2],0.992 (active)
C[C@@H](Oc1cc(-n2cnc3ccc(CN4CCN(C)CC4)cc32)sc1C(N)=O)c1ccccc1C(F)(F)F [listing 2 of 3 here],scaled lipid accumulation score,[1],1.22 (active)
CC(C)c1cc(C(=O)N2Cc3ccc(CN4CCN(C)CC4)cc3C2)c(O)cc1O,scaled lipid accumulation score,[1],0.544
same,scaled lipid accumulation score,[2],0.828
COc1cc2ncn(-c3cc(OCc4ccccc4S(C)(=O)=O)c(C#N)s3)c2cc1OC [IKK-3 Inhibitor IX],scaled lipid accumulation score,[1],≤ 0
C[C@@H](Oc1cc(-n2cnc3ccc(CN4CCN(C)CC4)cc32)sc1C(N)=O)c1ccccc1C(F)(F)F [listing 3 of 3 here],scaled lipid accumulation score,[3],≤ 0
same,scaled lipid accumulation score,[4],0.039
same,scaled lipid accumulation score,[2],0.788
O=C1N(c2ccccc2)c2ccccc2C1(Cc1ccncc1)Cc1ccncc1 [Linopirdine dihydrochloride],scaled lipid accumulation score,[2],≤ -0.001
O=C1N(c2ccccc2)c2ccccc2C1(Cc1ccncc1)Cc1ccncc1 [Linopirdine],scaled lipid accumulation score,[2],≤ -0.051
O=C1N(c2ccccc2)c2ccccc2C1(Cc1ccncc1)Cc1ccncc1,scaled lipid accumulation score,[2],≤ 0
O=C(O)c1ccc(-c2ccc3cc(O)c(C45CC6CC(CC(C6)C4)C5)cc3c2)cc1,scaled lipid accumulation score,[2],0.021
CC[C@H]1OC(=O)[C@H](C)C(=O)[C@H](C)[C@@H](O[C@@H]2O[C@H](C)C[C@H](N(C)C)[C@H]2O)[C@](C)(OC)C[C@@H](C)C(=O)[C@H](C)[C@H]2N(CCCCn3cnc(-c4cccnc4)c3)C(=O)O[C@]12C [Telithromycin],scaled lipid accumulation score,[2],≤ -0.027
CC[C@H]1OC(=O)[C@H](C)C(=O)[C@H](C)[C@@H](O[C@@H]2O[C@H](C)C[C@H](N(C)C)[C@H]2O)[C@](C)(OC)C[C@@H](C)C(=O)[C@H](C)[C@H]2N(CCCCn3cnc(-c4cccnc4)c3)C(=O)O[C@]12C,scaled lipid accumulation score,[2],0.448
CCCCC[C@H](O)/C=C/[C@H]1C=CC(=O)[C@H]1C/C=C\CCCC(=O)O [8-iso Prostaglandin A2],scaled lipid accumulation score,[6],≤ 0
CCCCCCCCCCCCCC(=O)N[C@H](CO)[C@H](O)c1ccc([N+](=O)[O-])cc1,scaled lipid accumulation score,[6],0.012
CC(C)C[C@@H](/C=C/S(C)(=O)=O)NC(=O)[C@H](CC(C)C)NC(=O)[C@H](CC(C)C)NC(=O)OCc1ccccc1,scaled lipid accumulation score,library stock concentration: 9.1 mM,0.738
OC1CCC(Nc2ncc3nc(Nc4c(F)cc(F)cc4F)n([C@@H]4CCOC4)c3n2)CC1 (some centres not stated),scaled lipid accumulation score,[3],≤ 0
same,scaled lipid accumulation score,[4],≤ 0
same,scaled lipid accumulation score,[5],≤ 0
same,scaled lipid accumulation score,[2],≤ 0
O=C1O/C(=C/Br)CC[C@@H]1c1cccc2ccccc12 [(R)-Bromoenol lactone],scaled lipid accumulation score,[6],0.064
CCOC(=O)C1(CCCCCCOc2ccc(Cl)cc2)CO1 (configuration not stated),scaled lipid accumulation score,[2],≤ 0
O=C(O)CCC/C=C\C[C@@H]1[C@@H](/C=C/[C@@H](O)Cc2ccccc2)[C@H](O)C[C@@H]1O [16-phenyl tetranor Prostaglandin F2.alpha.],scaled lipid accumulation score,[6],≤ 0
COC(=O)/C=C/C(=O)N(O)CCCCNCc1ccc(COC(=O)Nc2cccc3ccccc23)cc1 [Methylstat],scaled lipid accumulation score,[3],≤ 0
same,scaled lipid accumulation score,[4],≤ 0
same,scaled lipid accumulation score,[5],≤ 0
same,scaled lipid accumulation score,[2],0.26
"CCCCC[C@H](O)/C=C/[C@H]1[C@H](O)CC(=O)[C@@H]1CCCCCCCCC(=O)O [1a,1b-dihomo Prostaglandin E1]",scaled lipid accumulation score,[6],≤ 0
CC1=C(/C=C/C(C)=C/C=C/C(C)=C/C=C/C=C(C)/C=C/C=C(C)/C=C/C2=C(C)C(=O)[C@@H](O)CC2(C)C)C(C)(C)C[C@H](O)C1=O [Astaxanthin],scaled lipid accumulation score,[2],≤ 0
CC1=C(/C=C/C(C)=C/C=C/C(C)=C/C=C/C=C(C)/C=C/C=C(C)/C=C/C2=C(C)CCCC2(C)C)C(C)(C)CCC1 [Beta Carotene],scaled lipid accumulation score,[1],≤ 0
same,scaled lipid accumulation score,[2],≤ 0
CC1=C(/C=C/C(C)=C/C=C/C(C)=C/C=C/C=C(C)/C=C/C=C(C)/C=C/C2=C(C)C(=O)CCC2(C)C)C(C)(C)CCC1=O [Canthaxanthin],scaled lipid accumulation score,library stock concentration: 3.5 mM,1.25 (active)
CC(=O)N1CCCC1C(=O)O (configuration not stated) [N-acetylproline],scaled lipid accumulation score,[2],≤ 0
C[C@]12C=CC(=O)C=C1CC[C@@H]1[C@@H]2[C@@H](O)C[C@@]2(C)[C@H]1CC[C@]2(O)C(=O)COC(=O)CCC(=O)O,scaled lipid accumulation score,[2],≤ 0
O=C(CCc1ccc(O)cc1)c1c(O)cc(O)cc1O[C@@H]1O[C@H](CO)[C@@H](O)[C@H](O)[C@H]1O [Phlorizin],scaled lipid accumulation score,[1],≤ 0
same,scaled lipid accumulation score,[2],≤ 0
CCCCC/C=C\C=C1\C(=O)CC[C@@H]1C/C=C\CCCC(=O)O,scaled lipid accumulation score,[6],≤ 0
CC(=O)OC[C@H]1O[C@@H]([S-])[C@H](OC(C)=O)[C@@H](OC(C)=O)[C@@H]1OC(C)=O.CCP(CC)CC.[Au+] [Auranofin],scaled lipid accumulation score,[2],0.439
CC[P](CC)(CC)=[Au][S][C@@H]1O[C@H](COC(C)=O)[C@@H](OC(C)=O)[C@H](OC(C)=O)[C@H]1OC(C)=O [Auranofin],scaled lipid accumulation score,library stock concentration: 2.9 mM,0.86 (active)
"CC[C@@H](CO)Nc1nc(NCc2ccc(-c3ccccn3)cc2)c2ncn(C(C)C)c2n1 [CR8, (S)-Isomer]",scaled lipid accumulation score,[1],≤ 0
CSc1nc(N)c2ncn([C@@H]3O[C@H](COP(=O)(O)OP(=O)(O)OP(=O)(O)O)[C@H](O)C3O)c2n1 (some centres not stated) [2-Methylthioadenosine triphosphate tetrasodium],scaled lipid accumulation score,[2],≤ 0
CS(=O)(=O)c1ccc(-n2nc(C(F)(F)F)cc2-c2ccc(F)cc2)cc1,scaled lipid accumulation score,[2],≤ -0.055
Cc1cc(Nc2ncnc3ccc(-c4ccc(CNCCS(C)(=O)=O)o4)cc23)ccc1Oc1ccn2ncnc2c1 [HER2-Inhibitor-1] [listing 1 of 2 here],scaled lipid accumulation score,[2],0.977 (active)
Cc1ccc(CNc2ncnc3ccc(-c4ccc(CO)o4)cc23)o1,scaled lipid accumulation score,[1],≤ -0.009
same,scaled lipid accumulation score,[2],≤ 0
CS(=O)(=O)CCNCc1nc(-c2ccc3ncnc(Nc4ccc(OCc5cccc(F)c5)c(Cl)c4)c3c2)cs1.Cl.Cl,scaled lipid accumulation score,[2],1.38 (active)
CCC(=O)Nc1ccc2ncnc(Nc3cccc(Br)c3)c2c1,scaled lipid accumulation score,[1],≤ 0
CC(C)(O)CC(=O)NCCn1ccc2ncnc(Nc3ccc(Oc4cccc(C(F)(F)F)c4)c(Cl)c3)c21,scaled lipid accumulation score,[1],≤ 0
same,scaled lipid accumulation score,[2],0.302
C[C@@H]1COC(Nc2ccc3ncnc(Nc4ccc(OCc5nccs5)c(Cl)c4)c3c2)=N1 [Varlitinib],scaled lipid accumulation score,[1],0.382
same,scaled lipid accumulation score,[2],0.594
C=CC(=O)Nc1ccc2ncnc(Nc3ccc(OCc4cccc(F)c4)c(Cl)c3)c2c1,scaled lipid accumulation score,[3],≤ -0.016
same,scaled lipid accumulation score,[4],≤ -0.016
same,scaled lipid accumulation score,[5],≤ -0.016
same,scaled lipid accumulation score,[1],0.132
same,scaled lipid accumulation score,[2],0.378 and 0.75
CS(=O)(=O)CCNCc1ccc(-c2ccc3ncnc(Nc4ccc(OCc5cccc(F)c5)c(Cl)c4)c3c2)o1 [listing 1 of 2 here],scaled lipid accumulation score,[5],1.7 (active)
Cc1cc(Nc2ncnc3ccc(-c4ccc(CNCCS(C)(=O)=O)o4)cc23)ccc1Oc1ccn2ncnc2c1 [HER2-Inhibitor-1] [listing 2 of 2 here],scaled lipid accumulation score,[1],0.203
CS(=O)(=O)CCNCc1ccc(-c2ccc3ncnc(Nc4ccc(OCc5cccc(F)c5)c(Cl)c4)c3c2)o1 [listing 2 of 2 here],scaled lipid accumulation score,[3],≤ 0
same,scaled lipid accumulation score,[4],≤ 0 and 0.144
same,scaled lipid accumulation score,[5],0.42
same,scaled lipid accumulation score,[2],0.429
